High-throughput results: PubChem BioAssay, National Center for Advancing Translational Sciences (NCATS)
Rows were chosen to be rich in hits. Some 1.9% of all compounds tested hit in one or more screens of this group.
ALOX15 inhib – qHTS Assay for Inhibitors of 15-hLO (15-human lipoxygenase); Polyunsaturated fatty acid lipoxygenase ALOX15 (Homo sapiens), P16050; purified 15hLO-1, xylenol orange hydroperoxide absorbance; Potency, µM (titrated, usually from 57.1 µM), inactives show at the highest dose activity change, negative = inhibition, most hits filed as inhibitors; 74,000 tested, 1.4% active; AID 887, 2007; note: potency is the fitted concentration of half-maximal effect; % is set by controls: 0 for no effect and ±100 for the full control effect; nearly all actives have a fitted effect of over 55% in size
Target sequence (P16050 whole entry, looked up): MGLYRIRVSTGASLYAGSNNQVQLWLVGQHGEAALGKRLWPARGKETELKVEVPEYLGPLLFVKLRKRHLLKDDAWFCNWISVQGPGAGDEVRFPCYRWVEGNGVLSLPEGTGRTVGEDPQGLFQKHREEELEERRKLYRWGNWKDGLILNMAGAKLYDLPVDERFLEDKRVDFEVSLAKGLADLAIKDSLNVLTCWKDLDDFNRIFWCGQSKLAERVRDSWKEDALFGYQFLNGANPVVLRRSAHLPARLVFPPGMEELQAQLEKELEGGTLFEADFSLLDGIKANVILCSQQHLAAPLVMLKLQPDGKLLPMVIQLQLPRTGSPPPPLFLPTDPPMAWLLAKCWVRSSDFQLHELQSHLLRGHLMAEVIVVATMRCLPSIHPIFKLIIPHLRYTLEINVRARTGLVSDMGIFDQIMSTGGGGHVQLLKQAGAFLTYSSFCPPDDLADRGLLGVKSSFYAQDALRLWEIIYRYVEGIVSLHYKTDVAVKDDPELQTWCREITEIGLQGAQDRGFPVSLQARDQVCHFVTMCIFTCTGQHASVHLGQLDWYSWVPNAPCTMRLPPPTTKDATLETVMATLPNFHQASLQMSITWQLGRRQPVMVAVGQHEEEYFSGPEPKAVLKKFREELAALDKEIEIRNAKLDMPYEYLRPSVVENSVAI
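Hydroperoxide formed from arachidonic acid (50 uM) by purified human 15hLO-1 (40 nM) oxidizes ferrous iron, and the ferric-xylenol orange complex is read at 573 versus 405 nm. Compounds were preincubated 15 min; reaction ran 6 min at room temperature.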
TsaE inh – qHTS Assay for Inhibitors of YjeE; Potency, µM; purified YjeE enzyme, qHTS inhibition assay; tRNA threonylcarbamoyladenosine biosynthesis protein TsaE (Escherichia coli (strain …; 71,000 tested, 0.05% active; AID 605, 2007
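Purified YjeE (10 uM) with BODIPY Texas Red-labeled ADP probe (2 uM); compounds pin-transferred, 15 min at room temperature. Binding inhibition read as decreased fluorescence polarization; ADP titration as control.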
BRCT PPI red – qHTS Assay for Inhibitors of BRCT-Phosphoprotein Interaction (Red Fluorophore). AID 892, 2007. Breast cancer type 1 susceptibility protein (Homo sapiens), P38398. 75,000 tested, 0.03% active. Potency, µM (series often up to 76.9 µM), for the others: at the top dose activity change, negative = inhibition, hits mostly inhibitors. BRCT-phosphopeptide binding, red fluorescence polarization; note: % is set by controls: 0 for no effect and ±100 for the full control effect
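Fluorescence polarization: 100 nM His-tagged BRCA1 BRCT with 100 nM TAMRA-labelled phospho-BACH1 decapeptide, phosphate buffer pH 7.3 with 150 mM NaCl, DTT, 0.01% Tween 20; 12 min RT. Binding inhibition seen as FP decrease.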
Hsp90 Hop PPI – qHTS Assay for Disrupters of an Hsp90 Co-Chaperone Interaction; Hsp90 C-terminal peptide / TPR2A (Hop) interaction, human; AlphaScreen TPR2A-His6 binding biotin-Hsp90 C-terminal peptide; Potency, µM (top dose mostly 57 µM), for inactives: at the highest dose activity change, negative = inhibition; 71,000 tested, 0.44% active; AID 595, 2007; active = well fitted curve in either direction with a large enough effect; inconclusive = small, poorly fitted or top-dose-only effect, or another doubt; note: potency is the fitted concentration of half-maximal effect; % is set by controls: 0 for no effect and ±100 for the full control effect
Pol III holo inh – qHTS Assay for Inhibitors of DNA Polymerase III Holoenzyme System. Potency, µM (doses to about 57.1 µM), inactives show top-dose activity change, negative = inhibition. 71,000 tested, 0.25% active. reconstituted DNA polymerase III holoenzyme replication, biochemical; note: potency is the fitted concentration of half-maximal effect; % is set by controls: 0 for no effect and ±100 for the full control effect
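Reconstituted *E. coli* holoenzyme (0.35 nM Pol III, 1 nM beta, 154 nM SSB, 2 nM primase) was preincubated with compound for 15 min at RT. Synthesis on 1.4 nM ssM13Gori ran 35 min, then was stopped with PicoGreen/EDTA and read as dsDNA fluorescence.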
BRCT inh green – qHTS Assay for Inhibitors of BRCT-Phosphoprotein Interaction (Green Fluorophore); Breast cancer type 1 susceptibility protein (Homo sapiens), P38398; BRCA1 BRCT-phosphopeptide binding, green fluorescence polarization; Potency, µM (titrated, usually from 76.9 µM), without a hit: top-dose activity change, negative = inhibition, actives largely listed as inhibitors; 75,000 tested, 0.05% active; AID 875, 2007;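 note: potency is the fitted concentration of half-maximal effect; plate controls were peptide without protein for full effect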
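Fluorescence polarization: His-tagged BRCT (~35 kDa BRCA1 C-terminus, 250 nM) bound to 100 nM fluorescein-labeled phosphorylated 10-aa BACH1 peptide, pH 7.3 phosphate buffer with DTT and Tween 20. Compounds incubated 12 min at room temperature; inhibition read as lowered polarization.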
Active calls of the source: *; ! = a repeat was not active; [ ] = another dose, or the depositor's remark. Unless noted, calls come from the whole dose curve; as a rule, active = well fitted curve in the direction sought with a large enough effect; inconclusive = small, poorly fitted or top-dose-only effect, or another doubt; inactive = no such curve, though single readings can be large; an effect the other way counts as inactive or inconclusive.

How did COCCNc1ccnc(-c2ccccc2C)n1 do in these assays?
ALOX15 inhib: 13µM*; TsaE inh: inactive; BRCT PPI red: 0%; Hsp90 Hop PPI: -1%; Pol III holo inh: -9%; BRCT inh green: -1%

Results for CC(C)c1ccc(CNc2ccc(N3CCOCC3)cc2)cc1 ?
ALOX15 inhib: 7.9µM*; TsaE inh: inactive; BRCT PPI red: 2%; Hsp90 Hop PPI: inconclusive; Pol III holo inh: -5%; BRCT inh green: -7%

Results for O=C1CN2CCN(CC2)CC(=O)Nc2ccc(cc2)S(=O)(=O)c2ccc(cc2)NC(=O)CN2CCN(CC2)CC(=O)Nc2ccc(cc2)S(=O)(=O)c2ccc(cc2)N1 ?
ALOX15 inhib: 14%[11.4 µM]; TsaE inh: inactive; BRCT PPI red: 6%[15.4 µM]; Hsp90 Hop PPI: -5%[11 µM]; Pol III holo inh: -13%[11.4 µM]; BRCT inh green: 12%[15.4 µM]

What do the screens show for `Nc1nc2c(nc(Br)n2[C@@H]2O[C@H]3COP(=O)(O)O[C@@H]3[C@H]2O)c(=O)[nH]1`?
ALOX15 inhib: 3%; TsaE inh: inactive; BRCT PPI red: -2%; Hsp90 Hop PPI: -9%; Pol III holo inh: -7%; BRCT inh green: -3%

What do the screens show for `CCCCCCCCCCCCCCCCCCc1ccc(C(=O)/C=C\C(=O)O)cc1`?
ALOX15 inhib: -7%[25.6 µM]; TsaE inh: inactive; BRCT PPI red: -1%; Hsp90 Hop PPI: 0%; Pol III holo inh: -9%; BRCT inh green: -3%

What do the screens show for `Oc1ccc(CNc2ccc(F)cc2)c2cccnc12`?
ALOX15 inhib: 3%; TsaE inh: inactive; BRCT PPI red: 0%; Hsp90 Hop PPI: 7.9µM*; Pol III holo inh: -3%; BRCT inh green: -1%

How did COc1ccc2c(c1)Cc1cc(N=[N+]([O-])c3ccc4c(c3)Cc3cc(OC)ccc3-4)ccc1-2 do in these assays?
ALOX15 inhib: 4µM*; TsaE inh: inactive; BRCT PPI red: 0%[15.4 µM]; Hsp90 Hop PPI: -12%[11 µM]; Pol III holo inh: -2%[11.4 µM]; BRCT inh green: 7%[15.4 µM]

What do the screens show for `COc1ccccc1CNc1ccnc(-c2ccccc2OC)n1`?
ALOX15 inhib: 13µM*; TsaE inh: inactive; BRCT PPI red: 0%; Hsp90 Hop PPI: -11%; Pol III holo inh: -2%; BRCT inh green: -1%

What do the screens show for `CCN(Cc1ccccc1)C(=O)CCCOc1ccccc1`?
ALOX15 inhib: 4µM*; TsaE inh: inactive; BRCT PPI red: -1%; Hsp90 Hop PPI: inconclusive; Pol III holo inh: -2%[11.4 µM]; BRCT inh green: -1%

Results for Fc1c(F)c(F)c(CSc2nc3ccccc3[nH]2)c(F)c1F ?
ALOX15 inhib: inconclusive; TsaE inh: inactive; BRCT PPI red: -2%; Hsp90 Hop PPI: 4µM*; Pol III holo inh: -10%; BRCT inh green: -2%

Results for CN1CCN(c2ccnc(-c3ccc(N(C)C)cc3)n2)CC1 ?
ALOX15 inhib: -6%; TsaE inh: inactive; BRCT PPI red: 1%; Hsp90 Hop PPI: -4%; Pol III holo inh: -9%; BRCT inh green: -3%

Results for COc1ccc(-n2c(Cc3cccn3C)nnc2SCC(=O)N2CCCC2)cc1 ?
ALOX15 inhib: -25%; TsaE inh: inactive; BRCT PPI red: 1%; Hsp90 Hop PPI: -12%; Pol III holo inh: 1%; BRCT inh green: -2%

How did C[C@H](N)C(=O)OC(C)(C)Cc1ccc(Cl)cc1 do in these assays?
ALOX15 inhib: 7%; TsaE inh: inactive; BRCT PPI red: -2%; Hsp90 Hop PPI: -7%; Pol III holo inh: 4%; BRCT inh green: 1%

How did COc1ccc2[nH]cc(CCNc3cc(-c4ccccc4C)ncn3)c2c1 do in these assays?
ALOX15 inhib: inconclusive; TsaE inh: inactive; BRCT PPI red: -1%; Hsp90 Hop PPI: -22%; Pol III holo inh: -2%; BRCT inh green: 0%

Results for CCOc1ccc2nc(NC(=O)C(CCSC)NS(=O)(=O)c3cccs3)sc2c1 (configuration not stated) ?
ALOX15 inhib: 16µM*; TsaE inh: inactive; BRCT PPI red: -2%; Hsp90 Hop PPI: -8%; Pol III holo inh: -6%; BRCT inh green: 0%

Results for COc1cc2c(C#N)c(N3CCN(c4ccccc4OC)CC3)nc(N)c2c(N)n1 ?
ALOX15 inhib: -5%; TsaE inh: inactive; BRCT PPI red: -3%; Hsp90 Hop PPI: -7%; Pol III holo inh: -6%; BRCT inh green: 0%

What do the screens show for `O=[N+]([O-])c1cccc(C(F)(F)F)c1`?
ALOX15 inhib: 4%; TsaE inh: inactive; BRCT PPI red: 0%; Hsp90 Hop PPI: 2%; Pol III holo inh: 2%; BRCT inh green: -4%

Results for Cc1ccc2[nH]c3nc(SCCN4CCOCC4)nnc3c2c1 ?
ALOX15 inhib: 2.5µM*; TsaE inh: inactive; BRCT PPI red: -4%; Hsp90 Hop PPI: -4%; Pol III holo inh: -4%; BRCT inh green: -5%

What do the screens show for `COc1ccc(-c2cc([C@H](O)[C@@H]3CCCCN3)c3ccccc3n2)cc1`?
ALOX15 inhib: 5%[11.4 µM]; TsaE inh: inactive; BRCT PPI red: -1%[15.4 µM]; Hsp90 Hop PPI: -4%[11 µM]; Pol III holo inh: -10%[11.4 µM]; BRCT inh green: 1%[15.4 µM]

Results for CCOC(=O)C1=C(C)NC(=O)NC1c1ccc(OC(C)C(=O)O)c(OC)c1 (configuration not stated) ?
ALOX15 inhib: 25µM*; TsaE inh: inactive; BRCT PPI red: -8%; Hsp90 Hop PPI: 13µM*; Pol III holo inh: -8%; BRCT inh green: 0%

What do the screens show for `O=C(O)C1Nc2c(O)cccc2C2C=CCC12` (configuration not stated)?
ALOX15 inhib: inconclusive; TsaE inh: inactive; BRCT PPI red: -19%; Hsp90 Hop PPI: 25µM*; Pol III holo inh: 3.2µM*; BRCT inh green: -13%

How did CSc1nnc(-c2ccco2)c(-c2ccco2)n1 do in these assays?
ALOX15 inhib: 2µM*; TsaE inh: inactive; BRCT PPI red: -21%; Hsp90 Hop PPI: -5%; Pol III holo inh: inconclusive; BRCT inh green: -11%

What do the screens show for `N=C(N)c1ccc(/C=C\c2ccc(C(=N)N)cc2)cc1`?
ALOX15 inhib: 9%[11.4 µM]; TsaE inh: inactive; BRCT PPI red: 1%[15.4 µM]; Hsp90 Hop PPI: -4%[11 µM]; Pol III holo inh: -9%[11.4 µM]; BRCT inh green: -1%[15.4 µM]

Results for CCC(c1nnnn1Cc1ccco1)N(Cc1ccccc1OC)Cc1cc2cc(C)ccc2[nH]c1=O (configuration not stated) ?
ALOX15 inhib: -28%; TsaE inh: inactive; BRCT PPI red: 1%; Hsp90 Hop PPI: -3%; Pol III holo inh: -4%; BRCT inh green: 1%
